Assay outcomes (PubChem)
Luciferase inh: Firefly luciferase inhibition profiling of diverse chemical library using quantitative high-throughput screening; Luciferin 4-monooxygenase (Photinus pyralis), P08659; purified P. pyralis luciferase, luminescence, biochemical; Potency, µM (titrated, usually from 115 µM), hits mostly inhibitors; actives 2.5% (n = 76,000); further: nearly all actives have a fitted effect of over 65% in size
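Biochemical qHTS: compound (6-point titration) added to 10uM D-luciferin plus 10uM ATP in Tris acetate pH 7.5 buffer with Mg, Tween-20 and BSA, then purified enzyme at 10nM; light output imaged.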
hNpr1 antagonist: Natriuretic polypeptide receptor (hNpr1) antagonism - Primary qHTS. AID 1347048, 2019. Potency, µM (series often up to 46.3 µM), usual class: inhibitors. HEK293 hNpr1 GloSensor cGMP, ANP-stimulated luminescence. actives 1.6% (n = 76,000); calls by dose curve; further: nearly all actives have a fitted effect of over 60% in size
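Compound pre-incubated 30 min at room temperature on GloSensor-loaded HEK293 cells stably carrying hNpr1 and the pGS-40F cGMP biosensor. Stimulation uses hNppA at 0.1 nM final; luminescence is taken at baseline and 20 min post-agonist.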
NIH3T3 tox: Cytotoxic Profiling in NIH 3T3 Cell Line of Diverse Libraries Using Quantitative High-Throughput Screening. NIH 3T3 viability, CellTiter-Glo ATP luminescence, 48-72 h. actives 4.3% (n = 94,000). AID 1345082, 2018. Potency, µM (highest dose often 96.7 µM), hits mostly inhibitors; further: nearly all actives have a fitted effect of over 55% in size
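NIH 3T3 cells at 400 cells/well received 23 nL of compound by pintool and were incubated 48 or 72 h at 37 °C. Viability was read as ATP-coupled CellTiter-Glo luminescence.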
GPT2 inh: Primary qHTS assay for inhibitors of Glutamate pyruvate transaminase 2 (GPT2); Alanine aminotransferase 2 (Homo sapiens), Q8TD30; Recombinant GPT2, coupled pyruvate oxidase/HRP Amplex Red fluorescence; Potency, µM (top dose mostly 57.7 µM), hits mostly inhibitors; actives 0.25% (n = 100,000); further: nearly all actives have a fitted effect of over 60% in size
Target sequence (Q8TD30 whole entry, looked up): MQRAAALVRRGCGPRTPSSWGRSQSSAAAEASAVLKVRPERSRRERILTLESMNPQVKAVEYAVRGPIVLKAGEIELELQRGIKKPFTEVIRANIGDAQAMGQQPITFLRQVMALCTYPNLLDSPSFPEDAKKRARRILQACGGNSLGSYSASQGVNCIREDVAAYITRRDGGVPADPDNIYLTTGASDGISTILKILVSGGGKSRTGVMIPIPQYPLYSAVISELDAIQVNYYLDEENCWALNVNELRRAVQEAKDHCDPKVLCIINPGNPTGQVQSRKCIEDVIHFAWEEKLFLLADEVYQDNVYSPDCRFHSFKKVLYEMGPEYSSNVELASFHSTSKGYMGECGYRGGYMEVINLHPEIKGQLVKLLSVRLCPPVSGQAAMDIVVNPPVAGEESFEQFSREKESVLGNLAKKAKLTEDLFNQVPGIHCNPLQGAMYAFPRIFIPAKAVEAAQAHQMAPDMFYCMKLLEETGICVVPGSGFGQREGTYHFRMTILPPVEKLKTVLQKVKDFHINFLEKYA
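Fluorescence of coupled pyruvate oxidase/HRP/Amplex Red system (50uM Amplex, 30 min, dark) reports pyruvate formed by GPT2. Enzyme reaction: 10ng/uL GPT2, 2mM L-alanine, 250uM a-KG, 30 min room temperature, pH 7.5; 50uM AOA control.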
HEK cytotox: Cytotoxic Profiling in HEK 293 Cell Line of Diverse Libraries Using Quantitative High-Throughput Screening. HEK 293 viability, ATP luminescence (CellTiter-Glo), 48-72 h. Potency, µM (series often up to 115 µM), actives largely listed as inhibitors. actives 6.6% (n = 94,000). AID 1345083, 2018; further: nearly all actives have a fitted effect of over 60% in size
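Read-out: CellTiter-Glo ATP luminescence. Cells: HEK 293, 250 cells/well. Exposure: 48 or 72 hr, 37 degree Celsius.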
Hits are given with their value; n = inactive; u = inconclusive; x = not tested or not shown. Only some compounds are listed: those with a hit (about 10% of all), similar ones and a draw of the others. Unless noted, the call rests on the fitted dose curve; in most records, active means well fitted curve in the direction sought with a large enough effect; inconclusive means small, poorly fitted or top-dose-only effect, or another doubt; inactive means no such curve, though single readings can be large; an effect the other way counts as inactive or inconclusive.

SMILES	Luciferase inh	hNpr1 antagonist	NIH3T3 tox	GPT2 inh	HEK cytotox
CC1=C[C@@H](CN(C)CCN(C)C)[C@H](C(C)C)C[C@H]1Cc1nnc(-c2ccccc2)o1	n	n	28µM	n	45µM
CCOC(=O)N[C@H]1[C@H](OC(=O)Nc2ccccc2)[C@@H]2O[C@H]1c1ccccc12	x	x	u	n	u
Cc1ccc(C(=O)N2CCN(C(=O)c3nc4cccnc4n(Cc4ccccc4)c3=O)CC2)cc1	x	x	n	n	n
O=C(NCc1cccc(C(F)(F)F)c1)c1ccc2nnc(C3CCOCC3)n2c1	x	x	u	x	n
COCCOC1CCOC2(CCN(C(=O)c3nn(C)c4ccccc34)CC2)C1 (centres undefined)	n	n	n	n	n
CCc1nc2c(c(-c3ccc(Cl)cc3)n1)CCN(Cc1ccc(C(F)(F)F)cc1)CC2	n	n	n	n	50µM
CCNC(=O)N1CCCCC1c1nc(CCOCC2CCCC2)no1 (centres undefined)	x	x	n	u	n
COc1ccccc1Nc1ccnc(N2CCN(C(=O)NC3CCCC3)CC2)n1	x	x	32µM	n	45µM
CN1Cc2c(cc(N3CCOCC3)nc2-c2cccc(C(F)(F)F)c2)C1=O	n	n	5.62µM	u	n
CSc1ccc(CNC(=O)c2cc3c(s2)CCN(C(=O)c2ccccc2)C3)cc1	n	u	u	n	u
OCC1(Cc2ccc(F)cc2)CCCN(c2nc3ccccc3s2)C1 (centres undefined)	n	u	u	n	39.8µM
CC(=O)N1CCN(C(=O)C2CCN(c3nccc(Nc4ccc(C)cc4)n3)CC2)CC1	x	x	n	n	n
Cc1ccc(C2Cn3cnc(C(=O)N4CCC(C(=O)NCc5ccccc5Cl)CC4)c3CO2)cc1 (centres undefined)	35µM	n	n	n	u
Cc1noc(C)c1NC(=O)N1CCC(c2n[nH]c(=O)n2-c2ccccc2)CC1	n	n	n	n	n
CCC1=C(C(=O)OC)C(c2cccc(C)c2)N2C(CC(=O)N3CCCCC3C)=CSC2=N1 (centres undefined)	n	n	n	n	45µM
CCCN(C)C(=O)c1ccc(-c2nnc3ccc(NC(=O)C4CCC4)cn23)cc1	n	n	n	n	u
COc1ccc(CN2CCC3(CN[S+](=O)([O-])c4ccccc4N3)C2)cc1 (centres undefined)	n	n	n	n	n
O=C(NCC(F)F)c1nc2cccnc2n(C2CCCC2)c1=O	x	x	u	n	u
Cc1noc(C)c1CCC(=O)NC1CCCc2c1[nH]c1ccccc21 (centres undefined)	n	n	u	n	u
O=C(CNC(=O)c1cccc(-c2ccc(C(F)(F)F)cc2)c1)NCCC1CCCCC1	x	x	22µM	n	22µM
COc1ncccc1CN1CCCn2nc(C)c(-c3ccccc3C(C)C)c21	n	n	45µM	n	50µM
CN1CCCCC12Cc1ccccc1CN([S+](=O)([O-])c1ccccc1)C2 (centres undefined)	x	x	n	n	n
COc1cccc([C@H]2CN(C(=O)CCc3scnc3C)C[C@@H]2N)c1	n	n	n	n	n
CCCCc1ccc(NC(=O)CN2C(=O)NC(c3ccc(Cl)cc3)C3=C2COC3=O)cc1 (centres undefined)	n	n	20µM	n	20µM
CCC(=O)N1CCC2(CC1)c1[nH]c3ccccc3c1CCN2C	n	n	n	n	n
SMILES	Luciferase inh	hNpr1 antagonist	NIH3T3 tox	GPT2 inh	HEK cytotox
COCCNC(=O)CC1=C2CCCCC2N(Cc2ccccc2)C1=O (centres undefined)	x	x	n	n	n
COC(=O)N1CCC(N2C(=O)c3c(c(C)nn3-c3ccccc3)C2C(C)C)CC1 (centres undefined)	x	x	n	x	u
Cc1ccc(C2Cn3nnc(C(=O)N4CCC(C(=O)Nc5cc(F)cc(F)c5)CC4)c3CO2)cc1 (centres undefined)	28.2µM	n	n	n	n
NCc1ccccc1-c1cc(F)cc(F)c1	x	x	n	n	n
CCCn1ccnc1CN1CCCC12CCN(c1ccc(C(F)(F)F)cn1)CC2	n	n	u	u	35µM
CCC(C)Cc1nccc(C2(c3ccccc3Cl)CCNCC2)n1 (centres undefined)	n	n	28.2µM	n	25.1µM
CC(=O)NC1(C)CCN(Cc2ccccc2-c2ccc3c(ccn3C)c2)C1 (centres undefined)	n	n	89µM	u	100µM
O=C(NC1CCN(Cc2ccc(-c3ccsc3)cc2)C1)c1ccncc1 (centres undefined)	x	x	u	n	40µM
Cc1oc2ccn(Cc3cccc(F)c3)c(=O)c2c1C(=O)NCc1cccc(F)c1	n	n	u	n	u
COc1ccccc1-c1cccc(CN2CCC(N[S+](=O)([O-])c3c(C)noc3C)CC2)c1	x	x	35µM	n	35µM
NCc1cccc(-c2cccc(Cl)c2)c1	x	x	89µM	n	u
COc1cccc(CN2C[C@@H](Oc3ccccc3)C[C@H]2C(N)=O)c1	x	x	u	n	u
COc1ccc(-c2noc([C@@H]3CCCN3Cc3ccccc3OC)n2)cn1	n	n	u	n	u
COc1ccc(C(=O)NC2CCN(c3ccnc4ccnn34)C2)cc1 (centres undefined)	x	x	u	n	50.1µM
Cc1ccc(NC(=O)c2ccc3c(c2)N(C)C2CCCCCN2C3=O)cc1C (centres undefined)	u	u	u	n	45µM
O=C(CCc1ccc(CC2CCN(Cc3ccncc3)CC2)cc1)NC1CC1	x	x	n	n	u
CCOC(=O)C1(C/C=C/c2ccccc2)CCCN(C(=O)C2CCOCC2)C1 (centres undefined)	n	n	n	n	89µM
CC(=O)NC1(C)CCN(Cc2ccc(-c3ccc4ccccc4c3)cc2)C1 (centres undefined)	u	16µM	25µM	n	28µM
COc1ccccc1Nc1ccnc(N2CCC(NC(=O)c3cccc(Cl)c3)CC2)n1	x	x	u	n	u
Cc1noc(C)c1[S+](=O)([O-])NCCNC(=O)c1ccc(-c2cccc(C(F)(F)F)c2)cc1	x	x	35µM	x	u
FC(F)(F)c1ccnc(N2CCOCC3(CN(Cc4ccccc4)C3)C2)n1	n	n	n	n	u
C[C@H](CN(C)C)Oc1nc(Nc2cc3cccc(Cl)c3cn2)cnc1C#N	x	x	x	n	x
COc1cccc(CN2CCNc3cc(-c4ccccc4)ncc3C2)c1	39.8µM	n	u	n	u
O=C1OC[C@@H]2CCN(Cc3ccccc3Cl)Cc3ccc(F)cc3N12	n	n	n	n	71µM
Cc1cc(Cl)ccc1NC(=O)c1cnc(-c2ccccc2)nc1-c1ccncc1	n	u	20µM	n	44.7µM
COc1ccc(C(=O)N[C@H]2C[C@@H](Cc3cc(COc4ccccc4)on3)C2(C)C)cc1	n	u	28µM	n	u
CCN1CCN(C(=O)c2ccc3c(c2)n(Cc2cccc(F)c2)c(=O)c2ccnn23)CC1	n	n	n	n	n
